# Over roughly 4,500 sequences, “log2 normalized fluorescence” has its median near -0.34; the highest 2% begin near 3.3. Shown is part of a subset that was picked to be rich in the highest values.
# Molecular target: MAX:MAX (p21) (human, UniProt P61244-2 1-151)
# Test: protein-binding microarray (anti-MAX antibody); PBM: 15 mM Tris-HCl pH 7.5, 100 mM KCl, 0.075% NP40, 7.5 mM beta-mercaptoethanol, 375 ng/ul BSA, 8 ng/ul poly(dA-dT):(dA-dT), 550 ng complex, 60 min, room tempe; high values mean tight binding
# Conditions: protein: recombinant; tags: 6xHis; chain copies: 2; label: 3' end of printed strand (linker) attached to glass slide; dsDNA, one strand shown
# Summary of the method: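 Binding, given as log2 normalized fluorescence, was measured on a custom Agilent glass array. The array bore ~5000 unique 12-nt sequences spotted in triplicate and converted to double strands by primer extension. It was incubated with 550 ng of human His-tagged MYC:MAX or MAX:MAX dimers from E. coli for 60 min at room temperature in Tris-KCl buffer, pH 7.5, with NP40, BSA and poly(dA-dT) competitor, and bound protein was detected with anti-MAX and secondary antibodies and scanned at 543 nm.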
# MAX:MAX (p21), sequence (P61244 other isoform, or with tags, fused parts or gaps): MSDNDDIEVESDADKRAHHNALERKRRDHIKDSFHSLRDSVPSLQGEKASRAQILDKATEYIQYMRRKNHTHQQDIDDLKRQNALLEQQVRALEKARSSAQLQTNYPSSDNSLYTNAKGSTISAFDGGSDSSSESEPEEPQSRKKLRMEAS
row,Sequence,binding signal
1,CCGGCTGAAACTCGGTATTAATAGCTAAGATTACTATATCGACG,-0.697 log2 normalized fluorescence
2,CCGGCTTGCACTTGGTATTAATAGCTAAGATTACTATATCGACG,0.423 log2 normalized fluorescence
3,CCGGCTGAGCACTGGTATTAATAGCTAAGATTACTATATCGACG,-0.181 log2 normalized fluorescence
4,CCGGCCGACATGTGGTGTTAATAGCTAAGATTACTATATCGACG,3.43 log2 normalized fluorescence
5,CCGGCTGAGGAACCGTATTAATAGCTAAGATTACTATATCGACG,-0.709 log2 normalized fluorescence
6,CCGGCTGACACGTGCCCTTAATAGCTAAGATTACTATATCGACG,3.16 log2 normalized fluorescence
7,CCGGCGGTCACGTGGTATTAATAGCTAAGATTACTATATCGACG,3.37 log2 normalized fluorescence
8,CCGGCTGCGACGTGGTATTAATAGCTAAGATTACTATATCGACG,2.27 log2 normalized fluorescence
9,CCGGCTCACACGTGGGCTTAATAGCTAAGATTACTATATCGACG,3.27 log2 normalized fluorescence
10,CCGGCAGACACGAGGTTTTAATAGCTAAGATTACTATATCGACG,3.03 log2 normalized fluorescence
11,CCGGCTGACACTACGTATTAATAGCTAAGATTACTATATCGACG,-0.11 log2 normalized fluorescence
12,CCGGCTGAGGAGGCGTATTAATAGCTAAGATTACTATATCGACG,-0.734 log2 normalized fluorescence
13,CCGGCTGACACGTGTCGTTAATAGCTAAGATTACTATATCGACG,3.18 log2 normalized fluorescence
14,CCGGCTCAGACGTGGTATTAATAGCTAAGATTACTATATCGACG,1.39 log2 normalized fluorescence
15,CCGGCCGACACGTGCTTTTAATAGCTAAGATTACTATATCGACG,3.21 log2 normalized fluorescence
16,CCGGCGAACATGTGGTATTAATAGCTAAGATTACTATATCGACG,3.2 log2 normalized fluorescence
17,CCGGCTGAAACTTGGTATTAATAGCTAAGATTACTATATCGACG,-0.705 log2 normalized fluorescence
18,CCGGCTGATCATATGTATTAATAGCTAAGATTACTATATCGACG,1.98 log2 normalized fluorescence
19,CCGGCTGCCACGCGGAATTAATAGCTAAGATTACTATATCGACG,3.15 log2 normalized fluorescence
20,CCGGCTGAACAATCGTATTAATAGCTAAGATTACTATATCGACG,-0.744 log2 normalized fluorescence
21,CCGGCTGGTACGTGGTCTTAATAGCTAAGATTACTATATCGACG,1.03 log2 normalized fluorescence
22,CCGGCTACTATGCCATGTTAATAGCTAAGATTACTATATCGACG,0.457 log2 normalized fluorescence
23,CCGGCTGCCACGTGTTATTAATAGCTAAGATTACTATATCGACG,3.28 log2 normalized fluorescence
24,CCGGCTGACATGAGGTATTAATAGCTAAGATTACTATATCGACG,2.52 log2 normalized fluorescence
25,CCGGCTTAGACGTGGTATTAATAGCTAAGATTACTATATCGACG,1.04 log2 normalized fluorescence
26,CCGGCTCACACGTGTTATTAATAGCTAAGATTACTATATCGACG,3.29 log2 normalized fluorescence
27,CCGGCTGATAGGAGGTATTAATAGCTAAGATTACTATATCGACG,-0.743 log2 normalized fluorescence

row,Sequence,binding signal
1,CCGGCTGAAGTTATGTATTAATAGCTAAGATTACTATATCGACG,-0.594 log2 normalized fluorescence
2,CCGGCATCCACGTGGTATTAATAGCTAAGATTACTATATCGACG,3.28 log2 normalized fluorescence
3,CCGGCTGACAATGGGTATTAATAGCTAAGATTACTATATCGACG,0.0164 log2 normalized fluorescence
4,CCGGCTGACACGTAGCTTTAATAGCTAAGATTACTATATCGACG,1.51 log2 normalized fluorescence
5,CCGGCTGACCGCCGGTATTAATAGCTAAGATTACTATATCGACG,-0.241 log2 normalized fluorescence
6,CCGGCTGACACGTGAGATTAATAGCTAAGATTACTATATCGACG,3.29 log2 normalized fluorescence
7,CCGGCTGAACTCATGTATTAATAGCTAAGATTACTATATCGACG,1.71 log2 normalized fluorescence
8,CCGGCTGAAGACGGGTATTAATAGCTAAGATTACTATATCGACG,-0.654 log2 normalized fluorescence
9,CCGGCGGGCACGTGGTCTTAATAGCTAAGATTACTATATCGACG,3.13 log2 normalized fluorescence
10,CCGGCAAGCACGTGGTATTAATAGCTAAGATTACTATATCGACG,3.27 log2 normalized fluorescence
11,CCGGCTCACACGTCGTATTAATAGCTAAGATTACTATATCGACG,2.63 log2 normalized fluorescence
12,CCGGCCCTCACGTGGTATTAATAGCTAAGATTACTATATCGACG,3.26 log2 normalized fluorescence
13,CCGGCTGACACGTCGAATTAATAGCTAAGATTACTATATCGACG,1.45 log2 normalized fluorescence
14,CCGGCTGAAGAGAGGTATTAATAGCTAAGATTACTATATCGACG,-0.631 log2 normalized fluorescence
15,CCGGCAGACACGATGTATTAATAGCTAAGATTACTATATCGACG,3.02 log2 normalized fluorescence
16,CCGGCTGACACGTTACATTAATAGCTAAGATTACTATATCGACG,3.06 log2 normalized fluorescence
17,CCGGCTGGCACGTGGCATTAATAGCTAAGATTACTATATCGACG,3.03 log2 normalized fluorescence
18,CCGGCTGACACAGGGTATTAATAGCTAAGATTACTATATCGACG,0.747 log2 normalized fluorescence
19,CCGGCTGTGACGTGGTATTAATAGCTAAGATTACTATATCGACG,1.45 log2 normalized fluorescence
20,CCGGCCCGCCAAAGCATTTAATAGCTAAGATTACTATATCGACG,0.154 log2 normalized fluorescence
21,CCGGCTGACACGTGCCTTTAATAGCTAAGATTACTATATCGACG,3.18 log2 normalized fluorescence
22,CCGGCAGGCACGTGGTATTAATAGCTAAGATTACTATATCGACG,3.21 log2 normalized fluorescence
23,CCGGCGGACACGCGGTATTAATAGCTAAGATTACTATATCGACG,3.26 log2 normalized fluorescence
24,CCGGCTCACACGTTTTATTAATAGCTAAGATTACTATATCGACG,3.25 log2 normalized fluorescence
25,CCGGCTGAAGGATTGTATTAATAGCTAAGATTACTATATCGACG,-0.589 log2 normalized fluorescence
26,CCGGCCTACACGTGGTGTTAATAGCTAAGATTACTATATCGACG,3.19 log2 normalized fluorescence

# Reference: article PMC5515408, “Sequence-specific DNA binding by MYC/MAX to low-affinity non-E-box motifs”
